This passage reports Percent Effect results from ChEMBL document CHEMBL3988442, “University of Dundee, Small-Polar-MMV Screening Library” (2021).

Parameters in all cases: scale not given: direction of the effect not stated beside the values
The target of assay [1] is Protein translocase subunit SecA (Escherichia coli (strain K12)) (UniProt P10408). As to the kind of experiment: Assay to Identify E. coli SecA ATPase Inhibitors. It counts as functional. The note with it: 30 µM.
Assay [2] deals with T1, Ubiquitin-activating enzyme e1, putative (Leishmania donovani (strain BPK282A1)) (UniProt E9BSI1).
T1 sequence (whole entry): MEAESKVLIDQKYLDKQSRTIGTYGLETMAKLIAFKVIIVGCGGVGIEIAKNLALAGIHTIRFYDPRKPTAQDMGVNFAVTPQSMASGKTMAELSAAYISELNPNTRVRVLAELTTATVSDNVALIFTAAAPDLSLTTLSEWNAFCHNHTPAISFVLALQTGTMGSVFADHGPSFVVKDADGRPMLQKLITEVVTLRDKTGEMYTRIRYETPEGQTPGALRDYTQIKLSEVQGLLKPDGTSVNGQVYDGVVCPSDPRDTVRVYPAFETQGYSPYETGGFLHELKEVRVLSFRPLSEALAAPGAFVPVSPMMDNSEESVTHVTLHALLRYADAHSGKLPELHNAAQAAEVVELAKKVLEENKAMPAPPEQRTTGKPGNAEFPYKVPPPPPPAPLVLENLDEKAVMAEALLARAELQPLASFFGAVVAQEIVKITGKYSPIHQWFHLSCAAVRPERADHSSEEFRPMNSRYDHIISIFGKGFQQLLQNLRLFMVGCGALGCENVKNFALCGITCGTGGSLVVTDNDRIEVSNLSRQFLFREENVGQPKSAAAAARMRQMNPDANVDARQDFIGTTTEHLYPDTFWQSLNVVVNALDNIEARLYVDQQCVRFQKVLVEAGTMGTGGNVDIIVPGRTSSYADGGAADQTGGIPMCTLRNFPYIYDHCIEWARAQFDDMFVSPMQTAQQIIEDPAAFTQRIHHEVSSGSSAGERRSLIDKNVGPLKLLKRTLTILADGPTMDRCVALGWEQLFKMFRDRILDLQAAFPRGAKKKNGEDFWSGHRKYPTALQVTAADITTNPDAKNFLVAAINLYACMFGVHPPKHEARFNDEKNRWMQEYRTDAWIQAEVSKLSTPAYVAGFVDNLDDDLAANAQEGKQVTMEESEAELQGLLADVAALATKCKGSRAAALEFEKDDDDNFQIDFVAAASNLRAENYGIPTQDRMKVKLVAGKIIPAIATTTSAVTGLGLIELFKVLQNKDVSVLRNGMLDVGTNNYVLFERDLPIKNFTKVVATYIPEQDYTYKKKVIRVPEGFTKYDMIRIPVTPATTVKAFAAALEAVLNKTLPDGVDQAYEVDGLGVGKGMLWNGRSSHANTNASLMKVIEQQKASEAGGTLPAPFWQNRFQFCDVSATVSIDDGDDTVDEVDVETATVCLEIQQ
Description: Leishmania donovani Ubiquitin Activating Enzyme (LdE1). It counts as functional. The note with it: 30 µM.

The target in assay [3] is AMP-activated protein kinase, AMPK (Homo sapiens) (UniProt P54646+O43741+P54619+Q9UGJ0+Q9Y478+Q13131+Q9UGI9). As to the kind of experiment: AMP-dependent Kinase enzyme assay. An in vitro enzyme assay that detects ADP turnover that is directly proportional to AMPK activity. This uses naive AMPK that is activated during the assay with MK-8722. The note with it: 30 µM. Format: functional.

Assay [4] concerns the target Sialic acid-binding Ig-like lectin 9 (Homo sapiens) (UniProt Q9Y336). As to the kind of experiment: Hs-Siglec9 ALPHAscreen SOP 20170721. The conditions noted are these: 10 µM. (In general: In Alpha technology, singlet oxygen from a donor bead excites a nearby acceptor bead.)
The test system of the next assay is Trypanosoma cruzi. Description: Trypanosoma cruzi phosphomannomutase and mannose-1-phosphate guanylyltransferase assay. It counts as functional. The conditions noted are these: 10 µM.
Assay [5] has as its target T2, Arginase-2, mitochondrial (Homo sapiens) (UniProt P78540).
T2 sequence (whole entry): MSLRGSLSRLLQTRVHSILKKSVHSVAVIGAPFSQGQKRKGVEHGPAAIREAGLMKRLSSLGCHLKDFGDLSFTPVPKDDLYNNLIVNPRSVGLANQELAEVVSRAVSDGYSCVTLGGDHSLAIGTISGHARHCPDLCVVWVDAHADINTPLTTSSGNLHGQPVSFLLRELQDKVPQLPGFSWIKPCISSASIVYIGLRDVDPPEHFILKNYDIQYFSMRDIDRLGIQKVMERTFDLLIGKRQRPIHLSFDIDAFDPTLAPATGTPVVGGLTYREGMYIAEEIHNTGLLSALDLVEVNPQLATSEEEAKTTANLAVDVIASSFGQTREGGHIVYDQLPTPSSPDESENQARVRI
As to the kind of experiment: in vitro enzyme assay to detect the production of urea directly proportional to the activity of Arginase II. Further: in the data most compounds retested in dose-response had high values. It counts as functional. The note with it: 33.3 µM.

In assay [6] the target is T3, Proteasome subunit beta (Trypanosoma cruzi) (UniProt O96673).
T3 sequence (whole entry): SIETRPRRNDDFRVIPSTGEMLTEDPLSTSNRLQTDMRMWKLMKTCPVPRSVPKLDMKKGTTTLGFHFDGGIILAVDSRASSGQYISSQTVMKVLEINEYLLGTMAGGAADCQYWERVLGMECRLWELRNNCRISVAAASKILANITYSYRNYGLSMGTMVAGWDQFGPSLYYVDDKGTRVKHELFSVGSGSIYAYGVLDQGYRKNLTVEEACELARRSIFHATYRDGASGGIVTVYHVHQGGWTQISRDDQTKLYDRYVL
Description: Trypanosoma cruzi proteasome chymotrypsin-like activity (TcProtChymo) assay. Further: in the data most compounds retested in dose-response had high values. The conditions noted are these: 9.37 µM. It counts as functional.

A further assay is filed under the species Homo sapiens. Description: To identify inhibition of the IFN signalling (Jak-Stat) pathway via expression of an eGFP reporter gene under the control of an IFN-stimulated response element (ISRE) containing MxA promoter. Format: functional. The note with it: 30 µM.
The target in assay [7] is T4, Tyrosyl-tRNA synthetase, putative (Trypanosoma cruzi (strain CL Brener)) (UniProt Q4DSP6).
T4 sequence (whole entry): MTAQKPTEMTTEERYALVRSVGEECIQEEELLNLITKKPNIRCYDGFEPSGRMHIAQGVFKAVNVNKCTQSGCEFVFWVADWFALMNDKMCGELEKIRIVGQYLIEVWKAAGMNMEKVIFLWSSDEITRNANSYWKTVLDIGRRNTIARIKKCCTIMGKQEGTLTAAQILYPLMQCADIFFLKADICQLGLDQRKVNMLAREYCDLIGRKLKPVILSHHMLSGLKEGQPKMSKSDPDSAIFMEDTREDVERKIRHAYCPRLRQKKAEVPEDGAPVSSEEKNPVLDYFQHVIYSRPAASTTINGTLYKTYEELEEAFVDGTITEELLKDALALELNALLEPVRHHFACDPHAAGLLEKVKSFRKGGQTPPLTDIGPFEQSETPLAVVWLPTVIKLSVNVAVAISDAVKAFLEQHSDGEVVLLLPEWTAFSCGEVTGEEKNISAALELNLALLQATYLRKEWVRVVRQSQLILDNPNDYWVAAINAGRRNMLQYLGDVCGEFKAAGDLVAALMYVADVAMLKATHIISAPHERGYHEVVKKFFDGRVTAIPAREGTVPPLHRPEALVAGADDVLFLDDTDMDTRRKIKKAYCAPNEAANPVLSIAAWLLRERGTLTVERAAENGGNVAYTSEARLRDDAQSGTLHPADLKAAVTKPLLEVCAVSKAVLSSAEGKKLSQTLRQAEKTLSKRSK
Description: Trypanosoma cruzi tyrosyl tRNA synthetase (TcYRS) _High Tyrosine SOP. Further: in the data most compounds retested in dose-response had high values. The conditions noted are these: 30 µM. Format: functional.

The target in assay [8] is T4, Tyrosyl-tRNA synthetase, putative (Trypanosoma cruzi (strain CL Brener)). As to the kind of experiment: Trypanosoma cruzi tyrosyl tRNA synthetase (TcYRS) SOP. Format: functional. The conditions noted are these: 30 µM.
Assay [9] addresses Chromo domain-containing protein 1 (Saccharomyces cerevisiae (strain ATCC 204508 / S288c) (Baker's yeast)) (UniProt P32657). As to the kind of experiment: ScCHD-1 Enzyme Inhibition Assay. Further: in the data most compounds retested in dose-response had high values. Format: functional. The note with it: 30 µM.

The structures appear in SMILES notation. For some assays here: Potency and affinity values are given separately.

Chromo domain-containing protein 1 (Saccharomyces cerevisiae (strain ATCC 204508 / S288c) (Baker's yeast)), sequence (P32657 whole entry, the tested form may be a part): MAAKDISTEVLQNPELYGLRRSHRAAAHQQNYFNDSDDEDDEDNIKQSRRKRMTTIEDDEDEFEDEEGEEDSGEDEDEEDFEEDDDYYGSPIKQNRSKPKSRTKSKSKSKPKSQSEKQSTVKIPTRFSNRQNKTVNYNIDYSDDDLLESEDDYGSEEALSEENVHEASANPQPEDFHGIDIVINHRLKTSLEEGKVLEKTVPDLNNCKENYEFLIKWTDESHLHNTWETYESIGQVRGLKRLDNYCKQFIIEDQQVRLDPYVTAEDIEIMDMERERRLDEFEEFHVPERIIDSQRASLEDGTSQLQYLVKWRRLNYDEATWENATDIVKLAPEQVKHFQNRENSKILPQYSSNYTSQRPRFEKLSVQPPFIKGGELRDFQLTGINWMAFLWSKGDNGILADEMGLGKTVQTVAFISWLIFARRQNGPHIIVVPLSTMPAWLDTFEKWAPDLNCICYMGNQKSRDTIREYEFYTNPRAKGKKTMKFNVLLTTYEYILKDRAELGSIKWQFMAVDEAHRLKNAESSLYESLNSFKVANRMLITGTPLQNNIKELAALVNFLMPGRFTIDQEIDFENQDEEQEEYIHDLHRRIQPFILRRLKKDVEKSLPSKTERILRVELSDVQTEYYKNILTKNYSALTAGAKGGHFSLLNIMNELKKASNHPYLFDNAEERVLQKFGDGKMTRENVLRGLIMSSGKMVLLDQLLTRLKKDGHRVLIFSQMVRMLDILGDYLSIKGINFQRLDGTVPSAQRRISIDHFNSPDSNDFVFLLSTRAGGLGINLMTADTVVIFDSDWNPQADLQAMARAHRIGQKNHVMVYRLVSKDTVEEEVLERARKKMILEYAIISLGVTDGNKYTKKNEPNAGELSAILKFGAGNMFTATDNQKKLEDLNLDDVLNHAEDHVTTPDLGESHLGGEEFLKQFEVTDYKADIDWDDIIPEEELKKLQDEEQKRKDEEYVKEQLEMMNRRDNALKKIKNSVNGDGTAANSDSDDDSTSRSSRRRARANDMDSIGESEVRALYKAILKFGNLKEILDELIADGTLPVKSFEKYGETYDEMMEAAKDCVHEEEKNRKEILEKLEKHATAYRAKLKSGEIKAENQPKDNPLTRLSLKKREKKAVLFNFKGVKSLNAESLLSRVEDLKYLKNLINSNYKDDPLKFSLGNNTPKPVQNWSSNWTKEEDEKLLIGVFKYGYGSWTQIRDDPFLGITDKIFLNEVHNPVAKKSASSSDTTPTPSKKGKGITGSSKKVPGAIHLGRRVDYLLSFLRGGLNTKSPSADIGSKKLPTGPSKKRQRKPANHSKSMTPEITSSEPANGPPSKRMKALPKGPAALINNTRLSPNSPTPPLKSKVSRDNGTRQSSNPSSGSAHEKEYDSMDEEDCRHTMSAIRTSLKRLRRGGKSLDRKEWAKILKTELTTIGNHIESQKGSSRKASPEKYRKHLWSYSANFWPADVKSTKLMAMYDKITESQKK
Protein translocase subunit SecA (Escherichia coli (strain K12)), sequence (P10408 whole entry): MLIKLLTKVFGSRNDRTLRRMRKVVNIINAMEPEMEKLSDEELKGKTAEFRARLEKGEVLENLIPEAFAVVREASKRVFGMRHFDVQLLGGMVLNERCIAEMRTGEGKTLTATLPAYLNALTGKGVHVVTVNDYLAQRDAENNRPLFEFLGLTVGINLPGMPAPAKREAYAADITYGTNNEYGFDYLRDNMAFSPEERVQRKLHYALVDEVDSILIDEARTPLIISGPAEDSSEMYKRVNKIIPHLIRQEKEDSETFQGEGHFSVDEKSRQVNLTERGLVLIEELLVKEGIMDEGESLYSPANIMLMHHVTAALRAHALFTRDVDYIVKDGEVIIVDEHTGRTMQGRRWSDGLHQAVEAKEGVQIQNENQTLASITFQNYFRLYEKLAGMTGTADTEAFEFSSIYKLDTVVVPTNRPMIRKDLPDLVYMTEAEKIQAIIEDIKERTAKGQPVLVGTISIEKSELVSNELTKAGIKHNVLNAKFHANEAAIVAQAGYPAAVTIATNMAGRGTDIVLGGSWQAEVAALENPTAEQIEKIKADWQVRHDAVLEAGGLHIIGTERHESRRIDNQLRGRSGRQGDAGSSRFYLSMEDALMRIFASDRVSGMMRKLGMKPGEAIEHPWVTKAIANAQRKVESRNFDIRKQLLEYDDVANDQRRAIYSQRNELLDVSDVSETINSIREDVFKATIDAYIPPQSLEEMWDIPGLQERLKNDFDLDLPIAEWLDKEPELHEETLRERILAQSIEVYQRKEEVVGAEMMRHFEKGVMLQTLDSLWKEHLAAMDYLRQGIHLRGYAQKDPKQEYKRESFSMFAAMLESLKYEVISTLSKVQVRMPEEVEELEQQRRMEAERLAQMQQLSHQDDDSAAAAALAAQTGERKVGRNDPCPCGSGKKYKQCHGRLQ
Sialic acid-binding Ig-like lectin 9 (Homo sapiens), sequence (Q9Y336 whole entry): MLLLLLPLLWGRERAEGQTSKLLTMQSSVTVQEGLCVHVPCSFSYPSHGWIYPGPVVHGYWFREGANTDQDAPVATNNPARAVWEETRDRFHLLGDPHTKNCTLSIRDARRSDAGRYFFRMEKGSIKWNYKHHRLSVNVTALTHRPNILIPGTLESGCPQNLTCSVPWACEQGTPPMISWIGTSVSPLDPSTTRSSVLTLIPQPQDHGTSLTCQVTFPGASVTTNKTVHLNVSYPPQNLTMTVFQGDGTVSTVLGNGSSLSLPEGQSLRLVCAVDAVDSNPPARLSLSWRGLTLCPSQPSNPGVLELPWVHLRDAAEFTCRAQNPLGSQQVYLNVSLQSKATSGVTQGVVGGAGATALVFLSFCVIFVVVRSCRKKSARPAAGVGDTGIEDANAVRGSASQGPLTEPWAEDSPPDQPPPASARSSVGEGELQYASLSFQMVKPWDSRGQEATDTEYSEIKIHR

As for `Cc1noc(C)c1CN1CC[C@H]2OCC[C@@H](C(=O)N3CCCO3)[C@@H]2C1`, the Percent Effect is -8.03% in assay [1]; 16% in [2]; -5.74% in [3]; -1.2% in assay [4]; 5.02% with Trypanosoma cruzi; -43.5% in [5]. Besides, the Percent Effect in assay [6] is 14.7%; in the assay listed under Homo sapiens, -8.37%; in assay [7], -1.04%; in assay [8], 2.5%; in assay [9], -6.96%.
As for `O=C(Cc1ccccc1F)N1C[C@@H]2COC[C@]2(COc2cccnc2)C1`, the Percent Effect in [1] is -2.71%; in assay [2] it was 8.11%; in assay [3], 2.48%; in assay [4], 0.934%; with Trypanosoma cruzi, -1.66%; in assay [5] it was 10.5%. Further, the Percent Effect in assay [6] is 17.5%; in the assay filed under Homo sapiens, -1.09%; in assay [7], 3.24%; in assay [8] it was 12.8%; in [9], -2.39%.
With `COc1cccc(OCCNC(=O)CN2CCN(C)CC2C)c1` (stereo not given), the Percent Effect in assay [1] is -4.33%; in [2], 13.5%; in assay [3], -5.8%; in assay [4], 15%; in the assay with Trypanosoma cruzi, 6.59%; in assay [5] it was -2.77%. Further, the Percent Effect in [6] was 7.54%; in the assay listed under Homo sapiens, 11.6%; in [7] it was 3.96%; in assay [8], 18.3%; in assay [9], -8.99%.
With `CC(C)Oc1ncnc2c1CCN(Cc1cccs1)CC2`, the Percent Effect in assay [1] is 3.01%; in [2] it was 0%; in [3], 24.6%; in assay [4] it was 8.66%; with Trypanosoma cruzi, -0.193%; in assay [5], -43.9%. In addition, the Percent Effect in assay [6] is 3.76%; in the assay listed under Homo sapiens, 8.59%; in assay [7], 6.25%; in assay [8] it was 10%; in assay [9], -1.96%.
Regarding `CN(C)C(=O)CO[C@@H]1CC[C@H]2[C@H]1OCCN2C(=O)C1CCOCC1`, the Percent Effect is -1.1% in [1]; 2.7% in assay [2]; -6.25% in assay [3]; -1.21% in [4]; -3.52% in the assay with Trypanosoma cruzi; 2.08% in assay [5]. Moreover, the Percent Effect in [6] amounted to 13.8%; in the assay filed under Homo sapiens, 21%; in assay [7], 9.9%; in [8], 8.54%; in assay [9] it was 2.17%.
As to `Cc1ccc(CNC2CCCc3c2cnn3C)s1` (stereo not given), the Percent Effect was -5.39% in assay [1]; 13% in assay [2]; 5.11% in assay [3]; 1.58% in assay [4]; 6.95% with Trypanosoma cruzi; 0.21% in [5]. Further, the Percent Effect is 17.1% in assay [6]; 9% in the assay listed under Homo sapiens; 9.52% in assay [7]; 21.2% in assay [8]; -7.9% in assay [9].
For `COCCn1nc(C(=O)N(C)Cc2cnn(C)c2)ccc1=O`, the Percent Effect in assay [1] was -6.3%; in assay [2], 15.8%; in assay [3], -7.26%; in assay [4], -8.02%; in the assay with Trypanosoma cruzi it was 4.38%; in assay [5] it was -8.28%. Besides, the Percent Effect is 14.7% in assay [6]; 9.08% in the assay listed under Homo sapiens; 5.32% in assay [7]; -2.6% in [8]; -9.82% in assay [9].
With `Cc1nc(N2CCN(C(=O)c3ccsc3)CC2)c2cnn(C)c2n1`, the Percent Effect in assay [1] is -3.6%; in assay [2], 2.7%; in [3], -6.08%; in assay [4] it was 16.1%; in the assay on Trypanosoma cruzi, 1.6%; in [5], -6.01%. For the same compound, the Percent Effect is 5.04% in [6]; 5.31% in the assay filed under Homo sapiens; 4.43% in assay [7]; 13.6% in assay [8]; -7.11% in assay [9].
Turning to `O=C(c1cc[nH]n1)N1CCC(Nc2cccnn2)CC1`, the Percent Effect in assay [1] was -5.6%; in [2] it was 7.79%; in assay [3], 1.01%; in assay [4], -11.8%; in the assay on Trypanosoma cruzi, 8.52%; in assay [5], -2.74%. Further, the Percent Effect is 9.62% in assay [6]; 5.31% in the assay filed under Homo sapiens; 6.67% in [7]; 11.8% in assay [8]; -18.4% in [9].
Take `Cc1ncc2c(n1)CCCC2NC(=O)c1ccncc1` (stereo not given): the Percent Effect in [1] was -8.52%; in [2] it was 2.6%; in [3], -3.85%; in assay [4], 1.2%; in the assay with Trypanosoma cruzi it was -1.87%; in assay [5], -1.38%. Also, the Percent Effect is 3.16% in assay [6]; 0.503% in the assay filed under Homo sapiens; 1.07% in assay [7]; -3.7% in assay [8]; -0.226% in [9].
